# Results reported in PubChem BioAssay (EPA / NIEHS).
# Results filed as inconclusive are left out. The source made the active and inactive calls. How the source made its calls: active means hit-call score of the fitted dose curve at least 0.9, where 1 is the maximum; inconclusive means response in the unintended direction; inactive means score below 0.9.
# Target: human Protein Phosphatase, Mg2+/Mn2+ Dependent 1A (PPM1A), PPM1A (gene 5494) (UniProt P35813)
# Assay: NVS_ENZ_hPPM1A: NovaScreen (NVS) Enzymatic Assay for human Protein Phosphatase, Mg2+/Mn2+ Dependent 1A (PPM1A) (AID 2283198)
# Description: NVS_ENZ_hPPM1A is a biochemical, single-readout assay that uses extracted gene-proteins in a cell-free assay. Measurements were taken 1 hour after chemical dosing in a 384-well plate.NVS_ENZ_hPPM1A is one of one assay component(s) measured or calculated from the NVS_ENZ_hPPM1A assay. It is designed to make measurements of enzyme activity, a form of enzyme reporter, as detected with fluorescence intensity signals by Fluorescence and electrophoretic mobility shift technology.Data from the assay component NVS_ENZ_hPPM1A was analyzed into 1 assay endpoint. This assay endpoint, NVS_ENZ_hPPM1A, was analyzed in the positive analysis fitting direction relative to DMSO as the negative control and baseline of activity. Using a type of enzyme reporter, loss-of-signal activity can be used to understand changes in the enzymatic activity as they relate to the gene PPM1A. Furthermore, this assay endpoint can be referred to as a primary readout, because this assay has produced multiple assay endpoints where this one serves a enzymatic activity function. To generalize the intended target to other relatable targets, this assay endpoint is annotated to the phosphatase intended target family, where the subfamily is serine/threonine phosphatase.
# Binding assays used specific radioligands (tritiated, iodinated) with non-radioactive competitive displacement ligands in agonist or antagonist protocols (as indicated) and various reference compounds and inhibitors to titrate specific binding to receptors and transporters. Most enzyme assays (CYPs, kinases, phosphatases, proteases, HDACs) used recombinant protein and specific substrates (fluorescence mostly, some colorimetric and radioactive) and inhibitors, followed by a biochemical separation of substrate and product. All assays for the biochemical HTS were initially run in duplicate at a single concentration (10 uM for CYP450 assays and 25 uM for all others). Assay-chemical combinations meeting a pre-defined threshold (e.g., 30% inhibition and other criteria defined below) were then run in singleton concentration-response format with maximum concentration of 20 uM for CYPs and 50 uM for all others. Each assay was run with positive and negative controls, and concurrent controls on every plate. The follow-up (secondary) screen tested active chemical-pairs in concentration series, as well as a few additional assays not tested in the primary screen, some selected negative inactives, and several cases re-run in the concentration series for confirmatory purposes.
# Sequence of human Protein Phosphatase, Mg2+/Mn2+ Dependent 1A (PPM1A), PPM1A (gene 5494) (P35813 whole entry, looked up): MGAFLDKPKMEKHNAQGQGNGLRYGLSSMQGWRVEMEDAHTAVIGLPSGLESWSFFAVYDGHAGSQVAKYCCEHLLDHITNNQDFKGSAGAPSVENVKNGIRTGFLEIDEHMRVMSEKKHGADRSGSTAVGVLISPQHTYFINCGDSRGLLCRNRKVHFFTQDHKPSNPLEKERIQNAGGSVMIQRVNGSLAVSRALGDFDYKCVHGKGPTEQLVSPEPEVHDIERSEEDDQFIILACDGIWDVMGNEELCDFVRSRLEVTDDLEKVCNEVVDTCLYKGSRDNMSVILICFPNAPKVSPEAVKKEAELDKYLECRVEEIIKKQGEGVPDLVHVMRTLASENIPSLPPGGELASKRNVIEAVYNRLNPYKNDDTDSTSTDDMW
row,Structure (SMILES),outcome
1,Oc1ccc2c(c1)OC[C@@H](N1CCC(O)(c3ccc(F)cc3)CC1)[C@H]2O,inactive
2,Cc1cc(=O)[nH]c(=S)[nH]1,inactive
3,CC(C)(C)c1cc(O)c(C(C)(C)C)cc1O,inactive
4,CN[C@H]1CC[C@@H](c2ccc(Cl)c(Cl)c2)c2ccc(S(N)(=O)=O)cc21,inactive
5,CCCCCCC(=O)OCC,inactive

# Target: Serine/threonine-protein phosphatase PP1-alpha catalytic subunit (Homo sapiens) (UniProt P62136)
# Assay: NVS_ENZ_hPPP1CA: NovaScreen (NVS) Enzymatic Assay for human Protein Phosphatase 1 Aatalytic subunit Alpha (PPP1CA) (AID 2283200)
# Method in brief: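 Recombinant enzyme activity read by fluorescence with electrophoretic mobility shift separating substrate from product, 1.33 h after dosing; loss of signal vs DMSO baseline. Primary screen in duplicate at 25 uM; actives retested in concentration-response up to 50 uM.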
# Sequence of Serine/threonine-protein phosphatase PP1-alpha catalytic subunit (Homo sapiens) (P62136 whole entry, looked up): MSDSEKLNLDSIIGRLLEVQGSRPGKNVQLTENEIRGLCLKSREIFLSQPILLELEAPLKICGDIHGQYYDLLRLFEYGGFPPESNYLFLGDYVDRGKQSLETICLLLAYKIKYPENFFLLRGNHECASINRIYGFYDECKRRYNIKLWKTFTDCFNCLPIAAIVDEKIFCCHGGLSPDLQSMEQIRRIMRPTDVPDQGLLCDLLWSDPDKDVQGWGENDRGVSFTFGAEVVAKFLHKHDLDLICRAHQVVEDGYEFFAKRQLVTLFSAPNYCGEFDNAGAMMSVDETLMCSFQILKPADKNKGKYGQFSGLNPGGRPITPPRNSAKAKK
Structure (SMILES),outcome,AC50
Nc1ccc2c(c1)C(=O)c1ccccc1C2=O,inactive,–
CC1(C)NC(=O)NC1=O,inactive,–
CCCCN(CCCC)CCCC,inactive,–
COc1cc(-c2nc(NC(=O)c3cc4cc(C)cc(C)c4n3CC(=O)O)sc2CCC2CCCCC2)c(OC)cc1Cl,–,1.42 µM (active)

# Target: human Protein Tyrosine Phosphatase Non-receptor Type 9 (PTPN9), PTPN9 (gene 5780) (UniProt P43378)
# Assay: NVS_ENZ_hPTPN9: NovaScreen (NVS) Enzymatic Assay for human Protein Tyrosine Phosphatase Non-receptor Type 9 (PTPN9) (AID 2283209)
# Method in brief: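 Sf9-expressed enzyme in a cell-free assay, fluorescence read 1.33 h after dosing with mobility-shift separation of substrate and product. Tested at 25 uM in duplicate, then up to 50 uM; signal loss versus DMSO.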
# Sequence of human Protein Tyrosine Phosphatase Non-receptor Type 9 (PTPN9), PTPN9 (gene 5780) (P43378 whole entry, looked up): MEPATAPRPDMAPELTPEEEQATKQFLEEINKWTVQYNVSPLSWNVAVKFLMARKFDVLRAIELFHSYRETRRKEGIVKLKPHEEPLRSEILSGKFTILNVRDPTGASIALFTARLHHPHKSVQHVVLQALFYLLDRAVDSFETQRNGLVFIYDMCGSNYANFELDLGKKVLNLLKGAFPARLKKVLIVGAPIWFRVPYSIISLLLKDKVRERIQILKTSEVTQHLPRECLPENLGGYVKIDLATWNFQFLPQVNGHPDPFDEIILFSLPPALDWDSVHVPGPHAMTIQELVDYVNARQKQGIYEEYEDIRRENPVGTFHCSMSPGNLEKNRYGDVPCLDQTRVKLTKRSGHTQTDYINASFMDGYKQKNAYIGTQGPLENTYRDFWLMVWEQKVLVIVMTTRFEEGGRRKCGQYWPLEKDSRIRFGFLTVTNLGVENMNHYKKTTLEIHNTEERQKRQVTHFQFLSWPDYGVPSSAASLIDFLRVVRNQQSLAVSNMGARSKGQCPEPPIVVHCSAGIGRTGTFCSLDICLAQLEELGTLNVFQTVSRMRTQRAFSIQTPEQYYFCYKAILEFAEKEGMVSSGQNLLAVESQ
Structure (SMILES),outcome,AC50
O=C(O)CCCCC(=O)O,inactive,–
CCCCCCCCCCC,inactive,–
O=[N+]([O-])C(CO)(CO)CO,–,38.4 µM (active)
Oc1ccc2ccccc2c1N=Nc1ccccc1,–,25 µM (active)
Cc1ccc2ncccc2c1,inactive,–

# Target: human Protein Tyrosine Phosphatase Non-receptor Type 6 (PTPN6), PTPN6 (gene 5777) (UniProt P29350)
# Assay: NVS_ENZ_hPTPN6: NovaScreen (NVS) Enzymatic Assay for human Protein Tyrosine Phosphatase Non-receptor Type 6 (PTPN6) (AID 2283210)
# Method in brief: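 Cell-free assay with recombinant PTPN6 expressed in SF9 cells, fluorescent substrate, product separated from substrate by electrophoretic mobility shift; read 1.33 hours after dosing. Primary screen in duplicate at 25 uM, actives retested in concentration series; DMSO baseline.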
# Sequence of human Protein Tyrosine Phosphatase Non-receptor Type 6 (PTPN6), PTPN6 (gene 5777) (P29350 whole entry, looked up): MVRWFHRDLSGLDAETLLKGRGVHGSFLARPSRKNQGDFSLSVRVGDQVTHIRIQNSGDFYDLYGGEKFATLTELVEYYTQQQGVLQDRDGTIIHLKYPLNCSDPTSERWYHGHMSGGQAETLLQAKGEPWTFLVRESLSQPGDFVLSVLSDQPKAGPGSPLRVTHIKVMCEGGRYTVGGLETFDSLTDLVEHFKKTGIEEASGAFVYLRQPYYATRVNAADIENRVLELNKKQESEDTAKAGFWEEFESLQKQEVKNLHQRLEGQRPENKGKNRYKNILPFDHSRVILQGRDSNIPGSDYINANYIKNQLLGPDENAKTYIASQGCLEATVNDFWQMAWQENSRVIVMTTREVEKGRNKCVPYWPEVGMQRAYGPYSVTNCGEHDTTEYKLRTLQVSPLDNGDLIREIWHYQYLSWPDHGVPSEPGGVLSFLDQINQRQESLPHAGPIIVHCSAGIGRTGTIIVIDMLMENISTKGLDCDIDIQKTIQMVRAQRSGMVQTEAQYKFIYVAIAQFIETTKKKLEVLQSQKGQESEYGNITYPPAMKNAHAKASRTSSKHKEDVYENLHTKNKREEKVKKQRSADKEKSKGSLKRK
row,Structure (SMILES),outcome
1,COc1ccc(C)cc1N,inactive
2,O=[N+]([O-])C(CO)(CO)CO,inactive
3,Oc1ccc2ccccc2c1N=Nc1ccccc1,inactive
4,C[C@]12C=CC(=O)C=C1CC[C@@H]1[C@@H]2C(=O)C[C@@]2(C)[C@H]1CC[C@]2(O)C(=O)CO,inactive
5,Cc1ccc2ncccc2c1,inactive

# Target: human Rho Associated Coiled-coil Containing Protein Kinase 1 (ROCK1), ROCK1 (gene 6093) (UniProt Q13464)
# Assay: NVS_ENZ_hROCK1: NovaScreen (NVS) Enzymatic Assay for human Rho Associated Coiled-coil Containing Protein Kinase 1 (ROCK1) (AID 2283214)
# Method in brief: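 Cell-free recombinant human ROCK1 activity assay; fluorescent substrate and product separated by electrophoretic mobility shift, read 1 h after dosing. Screened in duplicate at 25 uM; loss of signal versus DMSO baseline scored as inhibition.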
# Sequence of human Rho Associated Coiled-coil Containing Protein Kinase 1 (ROCK1), ROCK1 (gene 6093) (Q13464 whole entry, looked up): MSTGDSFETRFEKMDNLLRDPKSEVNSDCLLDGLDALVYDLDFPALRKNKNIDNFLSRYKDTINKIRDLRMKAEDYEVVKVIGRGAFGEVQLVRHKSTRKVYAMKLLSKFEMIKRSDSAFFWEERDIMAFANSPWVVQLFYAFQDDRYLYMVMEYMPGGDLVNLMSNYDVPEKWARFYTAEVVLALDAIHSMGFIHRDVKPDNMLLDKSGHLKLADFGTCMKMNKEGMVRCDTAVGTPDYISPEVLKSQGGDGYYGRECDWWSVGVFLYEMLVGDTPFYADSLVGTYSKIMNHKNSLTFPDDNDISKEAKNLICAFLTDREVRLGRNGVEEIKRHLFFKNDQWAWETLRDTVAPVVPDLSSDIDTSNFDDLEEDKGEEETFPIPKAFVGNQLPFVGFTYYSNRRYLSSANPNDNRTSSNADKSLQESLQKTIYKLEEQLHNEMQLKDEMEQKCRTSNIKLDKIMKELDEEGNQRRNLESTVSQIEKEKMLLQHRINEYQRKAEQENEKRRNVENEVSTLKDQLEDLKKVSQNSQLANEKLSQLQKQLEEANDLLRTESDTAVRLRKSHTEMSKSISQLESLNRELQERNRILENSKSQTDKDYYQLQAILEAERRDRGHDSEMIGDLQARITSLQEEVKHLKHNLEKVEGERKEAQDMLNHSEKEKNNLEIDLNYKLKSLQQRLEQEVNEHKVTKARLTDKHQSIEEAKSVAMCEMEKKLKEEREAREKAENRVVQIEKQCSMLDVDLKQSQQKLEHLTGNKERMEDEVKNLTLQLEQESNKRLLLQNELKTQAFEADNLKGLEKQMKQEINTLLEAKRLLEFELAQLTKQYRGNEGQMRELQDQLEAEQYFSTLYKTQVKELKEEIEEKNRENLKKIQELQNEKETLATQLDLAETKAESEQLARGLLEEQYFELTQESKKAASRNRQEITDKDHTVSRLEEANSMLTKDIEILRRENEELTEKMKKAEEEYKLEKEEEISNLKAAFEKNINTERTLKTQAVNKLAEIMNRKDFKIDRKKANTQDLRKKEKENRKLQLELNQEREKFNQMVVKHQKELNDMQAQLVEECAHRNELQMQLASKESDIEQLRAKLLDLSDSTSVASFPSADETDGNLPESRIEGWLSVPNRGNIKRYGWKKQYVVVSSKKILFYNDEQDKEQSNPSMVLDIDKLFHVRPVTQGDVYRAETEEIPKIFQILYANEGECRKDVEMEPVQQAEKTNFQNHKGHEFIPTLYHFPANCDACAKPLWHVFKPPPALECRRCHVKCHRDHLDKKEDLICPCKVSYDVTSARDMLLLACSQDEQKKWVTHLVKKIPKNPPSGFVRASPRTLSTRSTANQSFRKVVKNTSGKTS
row,Structure (SMILES),outcome
1,CC(=O)OCCOCCOCCOC(C)=O,inactive
2,Cc1nc(C)nc(N2C[C@@H](C)N(c3ccnc([C@@H](C)O)n3)[C@@H](C)C2)n1,inactive
3,Cc1ccc(C)c(O)c1C,inactive
4,CCCCCCCCCCCCCCCCCC(=O)O,inactive
5,Cc1cccc([N+](=O)[O-])c1C,inactive
